{"source": "paper PMC4336329", "about": "(PLoS ONE, 2015)", "note": "Hit rate of the full screen: of about 310,000 compounds, about 14,000 (4.5%) showed an effect of 50% or more. Effects have a minus sign here. This is one part of a sample in which strong results are shown more often than they occur.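 Also: peak tail current of the secondary pulse compared with the same well before compound.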", "data": [{"biological_target": "human ether-à-go-go-related gene (hERG) potassium channel (human, UniProt Q12809)", "sequence (Q12809 whole entry, looked up)": "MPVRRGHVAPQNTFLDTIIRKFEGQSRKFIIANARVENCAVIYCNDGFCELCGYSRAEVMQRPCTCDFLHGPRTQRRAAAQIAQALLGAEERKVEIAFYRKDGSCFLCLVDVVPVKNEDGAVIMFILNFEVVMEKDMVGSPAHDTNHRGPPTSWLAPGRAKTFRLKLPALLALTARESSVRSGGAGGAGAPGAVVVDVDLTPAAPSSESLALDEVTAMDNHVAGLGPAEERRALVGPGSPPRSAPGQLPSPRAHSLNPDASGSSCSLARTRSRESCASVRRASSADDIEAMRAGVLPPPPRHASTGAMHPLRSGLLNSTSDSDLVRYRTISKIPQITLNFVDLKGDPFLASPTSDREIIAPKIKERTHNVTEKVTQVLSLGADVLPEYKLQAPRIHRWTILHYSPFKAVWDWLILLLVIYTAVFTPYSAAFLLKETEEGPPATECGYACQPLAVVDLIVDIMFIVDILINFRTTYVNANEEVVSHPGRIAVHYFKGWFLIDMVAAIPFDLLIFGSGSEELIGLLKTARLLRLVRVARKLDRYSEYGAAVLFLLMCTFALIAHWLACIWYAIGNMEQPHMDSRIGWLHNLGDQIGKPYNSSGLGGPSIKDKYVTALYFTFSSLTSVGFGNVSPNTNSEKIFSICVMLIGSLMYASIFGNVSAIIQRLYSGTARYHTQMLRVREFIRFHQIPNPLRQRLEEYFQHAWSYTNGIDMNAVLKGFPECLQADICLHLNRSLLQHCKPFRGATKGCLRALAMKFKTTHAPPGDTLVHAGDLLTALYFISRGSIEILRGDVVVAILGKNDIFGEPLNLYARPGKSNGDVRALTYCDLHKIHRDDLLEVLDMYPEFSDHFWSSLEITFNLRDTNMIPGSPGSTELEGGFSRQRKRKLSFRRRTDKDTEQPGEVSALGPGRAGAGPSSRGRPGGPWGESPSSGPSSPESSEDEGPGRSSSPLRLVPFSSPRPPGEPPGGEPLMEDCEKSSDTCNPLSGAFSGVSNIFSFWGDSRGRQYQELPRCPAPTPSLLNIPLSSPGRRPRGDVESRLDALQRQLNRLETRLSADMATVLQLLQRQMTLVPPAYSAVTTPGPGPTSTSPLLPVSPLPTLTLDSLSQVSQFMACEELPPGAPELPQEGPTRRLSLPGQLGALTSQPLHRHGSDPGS", "test": "primary screen, population patch clamp on CHO cells stably expressing hERG; higher = less effect of the substance", "units": {"hERG current change (%, negative = inhibition) at 10uM": "%"}, "values": [{"smiles": "Cc1ccc(N2CC(C(=O)N3CCC(C(=O)Nc4nnc(C(C)C)s4)CC3)CC2=O)cc1", "note": "(centres unmarked)", "hERG current change (%, negative = inhibition) at 10uM": 10.7}, {"smiles": "Cc1ccc(S(=O)(=O)c2cc3c(=O)n4ccccc4nc3n(CCc3ccccc3)c2=N)cc1", "hERG current change (%, negative = inhibition) at 10uM": 5.39}, {"smiles": "COCCN(C(=O)COC(=O)c1ccccc1Oc1ccccc1)c1c(N)n(Cc2ccccc2)c(=O)[nH]c1=O", "hERG current change (%, negative = inhibition) at 10uM": -21.6}, {"smiles": "CCC(CC)COC(=O)C(C#N)c1nc2ccccc2nc1N1CCOCC1", "note": "(centres unmarked)", "hERG current change (%, negative = inhibition) at 10uM": -7.91}, {"smiles": "CCOC(=O)c1cc2occc2n1CC(=O)N1CCN(C(=O)c2ccco2)CC1", "hERG current change (%, negative = inhibition) at 10uM": -36.8}, {"smiles": "CN(C)CC/C=C1/c2ccccc2Sc2ccc(Cl)cc21", "hERG current change (%, negative = inhibition) at 10uM": -8.11}, {"smiles": "Cc1cc(C)nc(Nc2ncn[nH]2)n1", "hERG current change (%, negative = inhibition) at 10uM": -73.3}, {"smiles": "CCN(CC(=O)NCc1ccc(Cl)cc1)C(=O)/C=C/c1cccs1", "hERG current change (%, negative = inhibition) at 10uM": -49.1}, {"smiles": "CCOP(=O)(OCC)c1cc(C)c(O)c(C(C)(C)C)c1", "hERG current change (%, negative = inhibition) at 10uM": -3.41}, {"smiles": "COC(=O)CN1C(CN2CCOCC2)=Nc2ccc(Br)cc2C1c1ccccc1", "note": "(centres unmarked)", "hERG current change (%, negative = inhibition) at 10uM": -75.3}, {"smiles": "O=C(CSc1n[nH]c(=O)n1C1CC1)c1c[nH]c2ccccc12", "hERG current change (%, negative = inhibition) at 10uM": 9.29}, {"smiles": "C=CCNC(=O)NC(=O)COn1nnc2ccc(S(=O)(=O)N(C)C)cc21", "hERG current change (%, negative = inhibition) at 10uM": 5.69}, {"smiles": "Cc1cccc(N2CCN(C(=O)Cn3ccc4ccccc4c3=O)CC2)c1C", "hERG current change (%, negative = inhibition) at 10uM": -23.1}, {"smiles": "Cc1cc(N/N=C/c2ccccc2)nc(NCc2ccccc2)n1", "hERG current change (%, negative = inhibition) at 10uM": -2.93}, {"smiles": "Cc1ccccc1Nc1nc(N)nc(COC(=O)C2CCCCC2)n1", "hERG current change (%, negative = inhibition) at 10uM": 8.35}, {"smiles": "Cc1csc(=O)n1CCC(=O)OCc1nnc(-c2ccc([N+](=O)[O-])cc2)o1", "hERG current change (%, negative = inhibition) at 10uM": -67.3}, {"smiles": "CN(CC(=O)Nc1cccc(F)c1)C(=O)c1ccc(N2CCCCCC2)c([N+](=O)[O-])c1", "hERG current change (%, negative = inhibition) at 10uM": 17.9}, {"smiles": "Cc1ccc2c(c1)CC1(CN2C)C(=O)NC(=O)N(CCc2ccccc2)C1=O", "note": "(centres unmarked)", "hERG current change (%, negative = inhibition) at 10uM": -15.2}, {"smiles": "CCCCC(CC)CNC(=O)C1C2C=CC(C2)C1C(=O)O", "note": "(centres unmarked)", "hERG current change (%, negative = inhibition) at 10uM": -4.63}, {"smiles": "N#CC1=C(c2ccc(-c3ccccc3)cc2)COC1=O", "hERG current change (%, negative = inhibition) at 10uM": -15.1}, {"smiles": "Cc1ccc(NC(=O)CN2CCCCCC2)cc1[N+](=O)[O-]", "hERG current change (%, negative = inhibition) at 10uM": 23.1}, {"smiles": "C=CCN(c1ccccc1C(=O)NCC(=O)O)S(=O)(=O)c1ccccc1C", "hERG current change (%, negative = inhibition) at 10uM": 24.7}, {"smiles": "Cc1ccc(NC(=O)C(=O)NCc2ccc(/C=N/NC(=O)c3c(C)nc4cc(C)ccn34)o2)cc1", "hERG current change (%, negative = inhibition) at 10uM": -64}, {"smiles": "Cn1cnnc1Sc1ccc(C(=O)NCCC23CC4CC(CC(C4)C2)C3)cc1[N+](=O)[O-]", "hERG current change (%, negative = inhibition) at 10uM": 12.9}, {"smiles": "O=C(CNC(=O)OCc1ccccc1)NC1CCCCCCC1", "hERG current change (%, negative = inhibition) at 10uM": -2.67}, {"smiles": "CC1Cc2ccccc2N1S(=O)(=O)c1cccc(C(=O)NCCCn2ccnc2)c1", "note": "(centres unmarked)", "hERG current change (%, negative = inhibition) at 10uM": -50.1}, {"smiles": "O=C(CN1CCN(c2cccc(Cl)c2)CC1)Nc1ccc([N+](=O)[O-])cc1C(=O)Nc1ccccc1F", "hERG current change (%, negative = inhibition) at 10uM": 14.4}, {"smiles": "CCOC(=O)c1ccc(COC(=O)CCc2nc(-c3ccccc3)c(-c3ccccc3)o2)cc1", "hERG current change (%, negative = inhibition) at 10uM": 1.13}, {"smiles": "COc1ccc(OC)c(C2C(C(=O)c3cc4ccccc4o3)=C(O)C(=O)N2c2cc(C)on2)c1", "note": "(centres unmarked)", "hERG current change (%, negative = inhibition) at 10uM": 2.7}, {"smiles": "O=C(NC1CCS(=O)(=O)C1)c1cc(-c2ccccc2)nc2ccccc12", "note": "(centres unmarked)", "hERG current change (%, negative = inhibition) at 10uM": 13.6}, {"smiles": "COc1ccc(CCn2c(=N)c(S(=O)(=O)c3ccc(C)cc3)cc3c(=O)n4ccccc4nc32)cc1", "hERG current change (%, negative = inhibition) at 10uM": 15.1}, {"smiles": "CCn1cc(C(=O)NCCCN2CCCC(C)C2)c(=O)c2cc(S(=O)(=O)N3CCc4ccccc4C3)ccc21", "note": "(centres unmarked)", "hERG current change (%, negative = inhibition) at 10uM": -75.7}, {"smiles": "O=C(CN1C(=O)/C(=C/c2ccccc2)Sc2ccccc21)NCCCN1CCOCC1", "hERG current change (%, negative = inhibition) at 10uM": -42.8}, {"smiles": "Cl.OCCN(Cc1ccccc1)CC(O)COc1ccc(-c2ccccc2)cc1", "note": "(centres unmarked)", "hERG current change (%, negative = inhibition) at 10uM": -28.3}, {"smiles": "COC(=O)C(C)Oc1ccc2c(-c3cccc([N+](=O)[O-])c3)cc(=O)oc2c1", "note": "(centres unmarked)", "hERG current change (%, negative = inhibition) at 10uM": -25.8}, {"smiles": "CCOC(=O)c1c(C)n(C)c2cc(Br)c(C(=O)OC)cc12", "hERG current change (%, negative = inhibition) at 10uM": -11.1}, {"smiles": "O=C(CCS(=O)(=O)c1ccc(Cl)cc1)N1CCN(c2ccc(F)cc2)CC1", "hERG current change (%, negative = inhibition) at 10uM": -76.1}, {"smiles": "O=C(O)c1ccccc1S(=O)(=O)NCC(O)COC1CCCCC1", "note": "(centres unmarked)", "hERG current change (%, negative = inhibition) at 10uM": -2.65}, {"smiles": "Cc1cccc(C)c1NC(=O)C(c1ccccc1)N1CCN(C(=O)c2ccco2)CC1", "note": "(centres unmarked)", "hERG current change (%, negative = inhibition) at 10uM": -22.8}, {"smiles": "CN1CC(=O)N(CC(=O)Nc2ccc(Cl)c(C(F)(F)F)c2)C1=O", "hERG current change (%, negative = inhibition) at 10uM": 8.97}, {"smiles": "CC(=O)c1ccc(NC(=O)CSc2ccc3nnc(-c4ccccn4)n3n2)cc1", "hERG current change (%, negative = inhibition) at 10uM": -64.7}, {"smiles": "Cl.NC(=NC1CCCCC1)c1ccc([N+](=O)[O-])cc1", "hERG current change (%, negative = inhibition) at 10uM": -57.2}, {"smiles": "COC(=O)c1c(C)n(-c2ccc(C)cc2)c2ccc(O)cc12", "hERG current change (%, negative = inhibition) at 10uM": -3.54}, {"smiles": "CC1CCN(C(=O)c2ccc(Br)c(S(=O)(=O)N3CCOCC3)c2)CC1", "hERG current change (%, negative = inhibition) at 10uM": -3.74}, {"smiles": "CCc1ccc(C(=O)CN(C#N)c2nc(C)cc(C)n2)cc1", "hERG current change (%, negative = inhibition) at 10uM": -75.6}, {"smiles": "C/C(=N/NC(=O)CNC(=O)Cc1ccccc1)c1ccc(Cl)cc1", "hERG current change (%, negative = inhibition) at 10uM": 5.97}, {"smiles": "CC(C)C(OC(=O)CN1C(=O)c2ccccc2C1=O)C(=O)NC1CCCC1", "note": "(centres unmarked)", "hERG current change (%, negative = inhibition) at 10uM": 18.7}, {"smiles": "CCN(CC)c1ccc(CNc2nc3ccccc3n2C(C)C)cc1", "hERG current change (%, negative = inhibition) at 10uM": 1.88}, {"smiles": "CCn1c(COc2ccccc2)nnc1SCC(=O)Nc1ccc2c(c1)OCCO2", "hERG current change (%, negative = inhibition) at 10uM": -6.9}, {"smiles": "O=C(Cc1ccc(S(=O)(=O)N2CCCC2)s1)N1CCN(c2ccccc2)CC1", "hERG current change (%, negative = inhibition) at 10uM": -28.4}, {"smiles": "N#CC(C#N)=Cc1cnc(N2CCN(c3ccccc3)CC2)s1", "hERG current change (%, negative = inhibition) at 10uM": 23}, {"smiles": "COc1ccc2cc(C(c3nnnn3C3CCCC3)N3CCCCCC3)c3nnnn3c2c1", "note": "(centres unmarked)", "hERG current change (%, negative = inhibition) at 10uM": 15.9}, {"smiles": "CN(Cc1ccc(F)cc1Cl)S(=O)(=O)c1cccs1", "hERG current change (%, negative = inhibition) at 10uM": -62}, {"smiles": "Cc1cc(C(=O)N/N=C2/CC(C)CC(C)(C)C2)c(C)o1", "note": "(centres unmarked)", "hERG current change (%, negative = inhibition) at 10uM": -8.27}, {"smiles": "O=c1cc(N2CCN(c3ccccc3F)CC2)[nH]c(=O)n1-c1ccc(Br)cc1", "hERG current change (%, negative = inhibition) at 10uM": -16.7}, {"smiles": "COc1ccc(N2CCC(CNC(=O)Nc3ccc(Cl)cc3)C2)cc1", "note": "(centres unmarked)", "hERG current change (%, negative = inhibition) at 10uM": 11.5}]}]}
